Data published in PubChem BioAssay AID463193 (University of Pittsburgh Molecular Library Screening Center, 2010).
About 1,900 (1%) of roughly 190,000 compounds were called active.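 Rule for the calls: active = percentage of spot-positive cells more than 3 SD above its plate mean, without a fluorescence outlier flag or 80% toxicity; inconclusive = no clear call, values can overlap the other calls; inactive = the rest.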 This excerpt belongs to a sample that is enriched for actives.

test: autophagy modulators in MEF cells, primary screen, imaging, high-content, MEF GFP-LC3 (AID 463193); details: MEF GFP-LC3 puncta imaging, at 10 µM; % cells with GFP-LC3 spots: stronger effect = higher value; toxicity: measured here: cell loss, nuclei count;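 for % cells with GFP-LC3 spots: spot-positive cell cutoff set from DMSO-treated cells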;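 for toxicity: cell loss after 18 h compound exposure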

Row | SMILES | % cells with GFP-LC3 spots | toxicity [%]
1 | COc1ccc2c(c1)CCc1c(C(=O)N3CCCC3)noc1-2 | 25.2% (active) | 71.1
2 | CCCC(=O)NC(C)C(c1cccs1)N1CCN(c2ccccc2)CC1 (stereo not given) | 5.17% (active) | 28.7
3 | O=C(Nc1ccccc1C(=O)N1CCOCC1)c1ccc(Cl)cc1 | 1.74% (inactive) | 11.5
4 | CC(Nc1nc(N2CCN(CCO)CC2)nc2ccccc12)c1ccccc1 (stereo not given) | 30.9% (inactive) | 23.9
5 | O=C(O)c1cccc(N=NN2CCCCCC2)c1 | 6.85% (inactive) | -1.54
6 | COc1ccc(CC(=O)Nc2ccc(-c3nnc(-c4ccc(C)cc4)o3)cc2)cc1 | 39.9% (active) | 9.61
7 | C=CCOc1c(Br)cc(/C=N\n2nnnc2N)cc1OC | 6.77% (inactive) | 29
8 | Fc1cccc2ncnc(OCc3ccccc3)c12 | 3.59% (inactive) | -3.11
9 | COc1ccc(N2CCN(C(=O)CNS(=O)(=O)c3ccc(C)c(C)c3)CC2)cc1 | 0.151% (inactive) | -10.1
10 | CCN1CCN(CC(=O)Nc2sc3c(c2C#N)CCC3)CC1 | 2.15% (inactive) | 4.77
11 | CC(=O)C1(C)N(O)C(C)(C)C(c2cccs2)=[N+]1[O-] (stereo not given) | 3.17% (inactive) | -3.76
12 | CCCCc1ccc(NC(=S)N2CCCC(CO)C2)cc1 (stereo not given) | 11.5% (inactive) | 11.5
13 | COc1ccc(NC(=O)N2CCC(Cc3ccccc3)CC2)cc1 | 5.76% (inactive) | -6.26
14 | CCOc1ccc(/C=N/NC(N)=S)cc1 | 19.6% (active) | 21.8
15 | CCOCCCNC(=O)C(NC(=O)c1ccc(=O)[nH]c1)c1ccc(Cl)cc1 (stereo not given) | 28% (active) | 44.6
16 | COc1ccccc1Nc1ncnc2c1oc1ccccc12 | 5.61% (inactive) | 1.55
17 | Cc1ccc(CC(=O)Nc2ccc(OC(F)F)c(Cl)c2)cc1C | 6.36% (inactive) | -11.9
18 | COc1cc(CNc2ncn[nH]2)ccc1OCc1ccccc1C | 0.305% (inactive) | 8.6
19 | COc1ccc(C(=O)Nc2ccc(NC(=O)C(C)C)nc2)cc1 | 4.13% (inactive) | -1.69
20 | CCOc1ccc(N(CC(=O)NCCc2ccc(OC)cc2)S(C)(=O)=O)cc1 | 1.57% (inactive) | -14.4
21 | CN(C)CCNC(=O)Cc1ccc([N+](=O)[O-])cc1 | 4.19% (inactive) | 2.43
22 | CCOc1ccc(Br)cc1S(=O)(=O)N1CCC(C(=O)O)CC1 | 6.06% (inactive) | 14.1
23 | O=C(c1cccc(C(=O)N2CCN(c3ccc(F)cc3)CC2)c1)N1CCN(c2ccc(F)cc2)CC1 | 13% (inactive) | -26
24 | CCCCN(CC)C(=O)c1ccccc1Oc1ccccc1 | 7.48% (inactive) | -0.889
25 | Cc1nc([N+](=O)[O-])c(NCCCO)n1Cc1ccccc1 | 43.4% (inactive) | 4.77
